The panel holds about 83,000 compounds, 20% with a hit somewhere; the sample as a whole holds those more often.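 Percent growth is the endpoint: 0 to 100 indicates growth inhibition (40 means 60% inhibition), 0 means no net growth, and negative values indicate cell death.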 Values without a mark were called inactive. Activity calls are given as the source filed them. The calls were made as follows: active = growth percent below 10; inactive = the rest.

Test systems include NCI-H23 lung; NCI-H322M lung; HOP-62 NSCLC; NCI-H460 lung; HOP-92 NSCLC; NCI-H522 lung; A549/ATCC NSCLC; 786-0 renal; COLO 205 colon; DU-145 prostate; K-562 leukemia; MALME-3M melanoma; MDA-MB-231 breast; RXF 393 renal; SF-268 CNS; SF-295 CNS; SF-539 CNS; UACC-257 melanoma; M14 melanoma; NCI-H226 lung.
Assay in all cases: NCI-60 one-dose screen, 48 h (100 = growth as untreated, 0 = no growth, -100 = all killed)
What all share (settings): 10 µM unless noted

Regarding `COc1cc2cc(NCc3ccc(OC(F)F)cc3)nc(C)c2cc1OC`, the growth was 45.1% with NCI-H23 lung; 53.4% in the assay on NCI-H322M lung; 58.7% with HOP-62 NSCLC; 57.2% in the assay with NCI-H460 lung; 63% in the assay on HOP-92 NSCLC; 45.3% in the assay on NCI-H522 lung. Further, the growth with A549/ATCC NSCLC was 72.1%; in the assay with 786-0 renal, 61.8%; with COLO 205 colon, 65.7%; with DU-145 prostate, 75.8%; in the assay with K-562 leukemia it was 34%; in the assay on MALME-3M melanoma it was 72.4%. Besides, the growth with MDA-MB-231 breast was 62.6%; in the assay with RXF 393 renal, 67.1%; in the assay on SF-268 CNS, 73.2%; in the assay with SF-295 CNS, 35%; in the assay on SF-539 CNS it was 69.1%; in the assay with UACC-257 melanoma, 87.5%. In the assay on M14 melanoma, the growth is 63.9%.

Take `C[C@H]1[C@H](C)CC[C@]2(C(=O)O)CC[C@]3(C)C(=CC[C@@H]4[C@@]5(C)C[C@@H](Cc6cn([C@@H]7O[C@H](CO)[C@@H](O)[C@H](O)[C@H]7O)nn6)[C@H](O)C(C)(C)[C@@H]5CC[C@]43C)[C@H]12`: the growth with NCI-H23 lung was 97.7%; in the assay with NCI-H322M lung it was 102%; in the assay on HOP-62 NSCLC, 88.9%; with NCI-H460 lung, 107%; in the assay on HOP-92 NSCLC, 95.6%; in the assay on NCI-H522 lung, 103%. The growth in the assay on A549/ATCC NSCLC was 89%; in the assay on 786-0 renal, 94.6%; in the assay on COLO 205 colon, 105%; in the assay on DU-145 prostate, 105%; with K-562 leukemia it was 95.4%; in the assay on MALME-3M melanoma, 108%. The growth in the assay with MDA-MB-231 breast was 102%; in the assay on RXF 393 renal, 118%; with SF-268 CNS, 103%; in the assay with SF-295 CNS, 98.8%; in the assay on SF-539 CNS, 109%; in the assay on UACC-257 melanoma it was 90.2%. In addition, in the assay on M14 melanoma, the growth was 93.9%.

Take `CCN(CC)c1ccc(N2C(=O)/C(=C/c3cccs3)SC2=S)cc1`: the growth in the assay on NCI-H23 lung is 94.8%; in the assay with NCI-H226 lung it was 93.7%; in the assay with HOP-62 NSCLC, 106%; in the assay with NCI-H460 lung, 97.8%; in the assay on NCI-H522 lung it was 82.9%; with A549/ATCC NSCLC, 92%. Also, the growth is 95.6% in the assay on 786-0 renal; 101% in the assay on COLO 205 colon; 100% in the assay with DU-145 prostate; 94% in the assay with K-562 leukemia; 84.2% with MALME-3M melanoma; 91.3% in the assay with MDA-MB-231 breast. Moreover, the growth with RXF 393 renal was 98.3%; in the assay on SF-268 CNS, 92.1%; with SF-295 CNS, 99.6%; in the assay with SF-539 CNS, 94.3%; in the assay on UACC-257 melanoma it was 80.6%; with M14 melanoma it was 95.4%.

Regarding `Cn1cccc1/C=C1\C(=O)Nc2ccccc21`, the growth was 66.9% with NCI-H23 lung; 87.9% with NCI-H322M lung; 86.8% in the assay with HOP-62 NSCLC; 89.1% in the assay on NCI-H460 lung; 97.2% in the assay on HOP-92 NSCLC; 101% with NCI-H522 lung. The growth was 101% in the assay with A549/ATCC NSCLC; 96.6% in the assay on 786-0 renal; 121% with COLO 205 colon; 110% with DU-145 prostate; 98.9% in the assay with K-562 leukemia; 94.8% with MALME-3M melanoma. Also, the growth with MDA-MB-231 breast is 67.4%; with RXF 393 renal it was 103%; with SF-268 CNS, 92.3%; in the assay with SF-295 CNS it was 100%; in the assay on SF-539 CNS, 99.5%; in the assay with UACC-257 melanoma, 98%. Also, the growth in the assay with M14 melanoma was 96.6%.

Regarding `C=CCOC(=O)C1=C(C)NC(=O)NC1c1c(Cl)n(C)c2ccccc12` (stereo not drawn), the growth is 88.3% with NCI-H23 lung; 96.9% in the assay on NCI-H322M lung; 92.9% in the assay on HOP-62 NSCLC; 106% in the assay on NCI-H460 lung; 55.3% with HOP-92 NSCLC; 93.3% with NCI-H522 lung. In addition, the growth with A549/ATCC NSCLC was 103%; in the assay with 786-0 renal, 91.3%; in the assay on COLO 205 colon it was 111%; with DU-145 prostate, 107%; in the assay with K-562 leukemia it was 106%; in the assay on MALME-3M melanoma, 105%. In addition, the growth in the assay with MDA-MB-231 breast was 96%; with RXF 393 renal, 100%; with SF-268 CNS, 95.4%; in the assay on SF-295 CNS it was 99.4%; with SF-539 CNS, 93.5%; in the assay with UACC-257 melanoma it was 99.4%. Also, in the assay with M14 melanoma, the growth is 95.3%.

For the compound `COc1ccc2cc(-c3ccc(-c4ccc(C(=N)N)s4)s3)ccc2c1`, the growth in the assay on NCI-H23 lung is 0.368% (active); in the assay on NCI-H226 lung, 97%; in the assay on HOP-62 NSCLC, -8.34% (active); in the assay with NCI-H460 lung, -59.8% (active); with NCI-H522 lung, -46.7% (active); with A549/ATCC NSCLC, -18.9% (active). For the same compound, the growth in the assay with 786-0 renal was -53.6% (active); with COLO 205 colon, -4.44% (active); in the assay on DU-145 prostate, -67.2% (active); in the assay on K-562 leukemia, -42.8% (active); with MALME-3M melanoma, 101%; in the assay on MDA-MB-231 breast, -15.2% (active). The growth is -25.9% (active) in the assay with RXF 393 renal; -33.9% (active) in the assay on SF-268 CNS; 86% in the assay on SF-295 CNS; 89.5% with SF-539 CNS; 62.8% in the assay on UACC-257 melanoma; 36.2% with M14 melanoma.

For the compound `Cc1ccc(S(=O)(=O)n2cc(C3C(Cl)C(=O)N3c3ccc(N4CCOCC4=O)cc3)c3ccccc32)cc1` (stereo not drawn), the growth was 52.5% with NCI-H23 lung; 67.6% in the assay with HOP-62 NSCLC; 97.2% in the assay on NCI-H460 lung; 63.7% in the assay on NCI-H522 lung; 79.6% with A549/ATCC NSCLC; 86% in the assay with 786-0 renal. Also, the growth was 108% in the assay with COLO 205 colon; 63.6% with DU-145 prostate; 22.5% with K-562 leukemia; 56.4% with MALME-3M melanoma; 16.5% in the assay with MDA-MB-231 breast; 65.5% in the assay on RXF 393 renal. The growth with SF-268 CNS is 57.9%; in the assay on SF-295 CNS it was 82.5%; in the assay with SF-539 CNS, 28.1%; in the assay with UACC-257 melanoma it was 74.3%; in the assay on M14 melanoma, 25.7%.

On to `Cc1cc(C(=O)Nc2cc(Nc3ncccc3-c3ncnc4nc[nH]c34)ccc2F)cc(C(F)(F)F)c1`, for which the growth with NCI-H23 lung is 25.2%; with NCI-H322M lung, 106%; in the assay with HOP-62 NSCLC, 38.5%; with NCI-H460 lung it was 48.8%; with HOP-92 NSCLC, -5.43% (active); in the assay with NCI-H522 lung it was 63.1%. Also, the growth with A549/ATCC NSCLC is 55.7%; in the assay on 786-0 renal it was 63.5%; in the assay on COLO 205 colon, 13.4%; with DU-145 prostate it was 74.8%; in the assay with K-562 leukemia, 4.38% (active); with MALME-3M melanoma, 108%. Besides, the growth in the assay with MDA-MB-231 breast was 22.9%; with RXF 393 renal it was 100%; in the assay with SF-268 CNS, 67.3%; in the assay with SF-295 CNS it was 78.4%; in the assay with SF-539 CNS, 21.4%; in the assay on UACC-257 melanoma, 10.7%. In addition, the growth with M14 melanoma was 5.2% (active).
